Results filed as inconclusive are left out. A call without a number means that no potency is given here. Calls of active or inactive are those of the source. Calls come from the whole dose curve; as a rule, active = well fitted activation curve with a large enough effect in the signal ratio in the repeat runs (not every such curve was filed as active); inconclusive = weak or mixed curves, or effect the other way; inactive = no such curve, though single readings can be large or run the other way; the % refers to the signal ratio.

Sequence of Peroxisome proliferator-activated receptor gamma (Homo sapiens) (P37231 whole entry, looked up): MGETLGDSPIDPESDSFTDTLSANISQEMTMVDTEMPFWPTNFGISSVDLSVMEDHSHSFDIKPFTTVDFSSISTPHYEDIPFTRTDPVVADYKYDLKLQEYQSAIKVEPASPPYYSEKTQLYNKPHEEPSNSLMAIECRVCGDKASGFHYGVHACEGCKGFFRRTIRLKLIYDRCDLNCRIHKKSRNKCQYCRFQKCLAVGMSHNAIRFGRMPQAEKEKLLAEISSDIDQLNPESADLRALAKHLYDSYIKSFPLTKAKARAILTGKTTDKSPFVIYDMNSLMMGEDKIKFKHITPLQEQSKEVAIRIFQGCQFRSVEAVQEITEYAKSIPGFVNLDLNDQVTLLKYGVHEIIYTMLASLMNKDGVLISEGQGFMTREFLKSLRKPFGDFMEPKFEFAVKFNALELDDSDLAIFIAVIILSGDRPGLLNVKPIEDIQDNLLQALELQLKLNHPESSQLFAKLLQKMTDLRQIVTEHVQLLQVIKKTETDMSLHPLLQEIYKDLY

In this assay the target is Peroxisome proliferator-activated receptor gamma (Homo sapiens) (UniProt P37231). Description: qHTS assay to identify small molecule agonists of the peroxisome proliferator-activated receptor gamma (PPARg) signaling pathway (AID 743094). The settings on record: HEK293H PPARg-UAS-bla, beta-lactamase FRET ratio, 17 h; series mostly up to 57 µM. The text has this:
U.S. Tox21 Program National Center for Advancing Translational Sciences [NCATS] NIH Chemical Genomics Center [NCGC] U.S. Environmental Protection Agency [EPA] National Institutes of Environmental Health Sciences [NIEHS] National Toxicology Program [NTP] U.S. Food and Drug Administration [FDA] Tox21 Assay Overview: The peroxisome proliferator-activated receptors (PPARs) are lipid-activated transcription factors of the nuclear receptor superfamily with three distinct subtypes namely PPAR alpha, PPAR delta (also called PPAR beta) and PPAR gamma (PPARg). All these subtypes heterodimerize with Retinoid X receptor (RXR) and these heterodimers regulate transcription of various genes. PPAR-gamma receptor (glitazone receptor) is involved in the regulation of glucose and lipid metabolism. To identify the compounds that activate PPAR-gamma signaling, GeneBLAzer PPAR gamma UAS-bla HEK293H cell line (Invitrogen, Carlsbad, CA, USA) containing a beta-lactamase reporter gene under control of the control of an upstream activator sequence (UAS) stably integrated into HEK293H cells was used to screen Tox21 compound library.
Tox21 Assay Protocol Summary: PPARg-bla cells were dispensed at 3000 cells/6uL/well in 1536-well black wall/clear bottom plates using a Multidrop Combi (Thermo Fisher Scientific, Waltham, MA) dispenser. After the assay plates were incubated at 37C and 5% CO2 for 5 h, 23 nL of compounds dissolved in DMSO, positive controls or DMSO only was transferred to the assay plate by a Pintool station (Kalypsys, San Diego, CA). The assay plates were incubated at 37C for 17 h. After 1 uL of LiveBLAzerTM B/G FRET substrate was added using a Bioraptr Flying Reagent Dispenser (FRD) workstation (Beckman Coulter, Indianapolis, IN, USA), the plates were incubated at room temperature for 1 h, and fluorescence intensity was measured by an Envision plate reader (PerkinElmer, Shelton, CT).
(In general: qHTS replaces the single test concentration by a dilution series.)
Regarding `CC(C)(O/N=C(\C(=O)N[C@@H]1C(=O)N2C(C(=O)[O-])=C(C[n+]3ccccc3)CS[C@H]12)c1csc(N)n1)C(=O)O`, the Potency result is “inactive”.
In the case of `C[S+](CC[C@H](N)C(=O)O)C[C@H]1O[C@@H](n2cnc3c(N)ncnc32)[C@H](O)[C@@H]1O` (stereo not given in full) it was “inactive”; in that of `O=P(O)(O)OP(=O)(O)OP(=O)(O)O`, “inactive”; in that of `CC/C(=C(/CC)c1ccc(OP(=O)(O)O)cc1)c1ccc(OP(=O)(O)O)cc1`, “inactive”.
For `O=C(O)COc1ccccc1/C=N/NC(=O)c1ccncc1` the value was “inactive”.
In the case of `O=C(O)/C=C/C(O)c1ccc(Cl)cc1` (stereo not given) it was “inactive”; in that of `COC(=O)[C@H]1[C@H]2C[C@H]3c4[nH]c5ccccc5c4CCN3C[C@H]2CC[C@@H]1O`, “inactive”; in that of `CC[N+](CC)(CC)CCC(O)(c1ccccc1)C1CCCCC1` (stereo not given), “inactive”.
Regarding `Cc1onc(-c2c(F)cccc2Cl)c1C(=O)N[C@@H]1C(=O)N2[C@@H]1SC(C)(C)[C@@H]2C(=O)O`, the Potency entry is “inactive”.
For the compound `N[C@H](CO)C(=O)O`, the Potency result was “inactive”.
For the compound `C/C(=C\C(=O)OCCCCCCCCC(=O)O)C[C@@H]1OC[C@H](C[C@@H]2O[C@H]2[C@@H](C)[C@H](C)O)[C@@H](O)[C@H]1O`, the Potency result is “inactive”.
In the case of `CN1C(C(=O)Nc2ccccn2)C(=O)c2sc(Cl)cc2S1(=O)=O` (stereo not given) it was “inactive”; in that of `CN[C@@H]1[C@@H](O[C@H]2O[C@H](CO)[C@@H](N)[C@H](O)[C@H]2O)O[C@H]2C[C@@H](N)[C@@H](O[C@H]3[C@H](O)[C@@H](O)[C@H](N)C[C@@H]3N)O[C@@H]2[C@@H]1O`, “inactive”.
For the compound `CC[C@@H](C)[C@H](N)C(=O)O`, the Potency entry was “inactive”.
In the case of `COc1ccc(/C=C/C(=O)O)cc1` it was “inactive”; in that of `CCC(O)c1ccccc1` (stereo not given), “inactive”.
In the case of `O=C(O)C[C@H](O)C[C@H](O)/C=C/c1c(C2CC2)nc2ccccc2c1-c1ccc(F)cc1` it was “inactive”.
`CCCCCCCCCCCCCCCC(=O)OC[C@H](COP(=O)([O-])OCC[N+](C)(C)C)OC(=O)CCCCCCCCCCCCCCC`: the Potency result is “inactive”.
Regarding `CC(C)OC(=O)Nc1ccc2nc(-c3cscn3)[nH]c2c1`, the Potency result was “inactive”.
For `CN(C/C=C/c1ccccc1)Cc1cccc2ccccc12` the value was “inactive”; for `CC(=NCc1ccccc1)c1ccccc1O`, “inactive”; for `CCN1\C(=C/C=C/C=C/c2sc3ccccc3[n+]2CC)Sc2ccccc21`, “inactive”.
In the case of `CCN(CC)CCOC[C@H]1O[C@@H](O)[C@H](OCCN(CC)CC)[C@@H](O)[C@@H]1O` it was “inactive”.
For `OCCCNc1ccccc1` the value was “inactive”; for `NC(=O)[C@@H]1C[C@]2(NC(=O)NC2=O)c2cc(F)ccc2O1`, “inactive”.
For the compound `C[C@H](NCCc1ccc(O)cc1)[C@H](O)c1ccc(O)cc1`, the Potency entry is “inactive”.
In the case of `COC1[C@@H](O[C@@H]2O[C@H](C)[C@@H](O[C@H]3C[C@@](C)(O)[C@H](OC(=O)CC(C)C)[C@H](C)O3)[C@H](N(C)C)[C@H]2O)[C@@H](CC=O)C[C@@H](C)[C@@H](O)/C=C/C=C/C[C@@H](C)OC(=O)C[C@H]1OC(C)=O` (stereo not given in full) it was “inactive”.
As to `CCCCCN=C(N)N/N=C/c1c[nH]c2ccc(OC)cc12`, the Potency entry was “inactive”.
For `O=C(O)c1ccc(NC2OC[C@@H](O)[C@H](O)[C@H]2O)cc1` (stereo not given in full) the value was “inactive”; for `C(=C\c1ccncc1)/c1ccccc1`, “inactive”.
For `NCCO/C=C/[C@H](N)C(=O)O` the value was “inactive”; for `CN(C)CCOc1ccc(/C(=C(/CCCl)c2ccccc2)c2ccccc2)cc1`, “inactive”; for `O=C(CCN1CCC(c2ccccc2)C1)c1ccc2c(c1)OCCO2` (stereo not given), “inactive”.
In the case of `Oc1ccc(Cl)c2c1CCC2` it was “inactive”; in that of `CCOC(=O)[C@H](CCc1ccccc1)N[C@@H](C)C(=O)N1[C@H](C(=O)O)C[C@H]2CCCC[C@@H]21`, “inactive”; in that of `CN1C(=O)C[C@@H](C(=O)N[C@@H](Cc2cnc[nH]2)C(=O)N2CCC[C@H]2C(N)=O)NC1=O`, “inactive”.
With `CC(C)c1ncc([N+](=O)[O-])n1C`, the Potency result is “inactive”.
In the case of `Cc1ncc(C[n+]2csc(CCOP(=O)(O)O)c2C)c(N)n1` it was “inactive”; in that of `C[C@@H]1O[C@@H]1P(=O)(O)O`, “inactive”; in that of `O=S(=O)(O)CC(S)CS` (stereo not given), “inactive”.

The record behind these values is PubChem BioAssay (Tox21).
